# Results published in PubChem BioAssay.
# A number with no mark means an inactive call. The source made the active and inactive calls. The rule behind the calls is not given here.
# Molecular target: L-lactate dehydrogenase (Plasmodium falciparum (isolate CDC / Honduras)) (UniProt Q27743)
# Test: PfLDH activity inhibition – cell lysate, 3D7 strain, counter-screen for P. falciparum growth inhibition project (AID 2304);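 note: 0% = vehicle and 100% = reference inhibitor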
# Conditions: P. falciparum 3D7 crude extract, LDH APAD/NBT absorbance; at 2 µM; active compounds read high
# Chain of L-lactate dehydrogenase (Plasmodium falciparum (isolate CDC / Honduras)) (Q27743 whole entry, looked up): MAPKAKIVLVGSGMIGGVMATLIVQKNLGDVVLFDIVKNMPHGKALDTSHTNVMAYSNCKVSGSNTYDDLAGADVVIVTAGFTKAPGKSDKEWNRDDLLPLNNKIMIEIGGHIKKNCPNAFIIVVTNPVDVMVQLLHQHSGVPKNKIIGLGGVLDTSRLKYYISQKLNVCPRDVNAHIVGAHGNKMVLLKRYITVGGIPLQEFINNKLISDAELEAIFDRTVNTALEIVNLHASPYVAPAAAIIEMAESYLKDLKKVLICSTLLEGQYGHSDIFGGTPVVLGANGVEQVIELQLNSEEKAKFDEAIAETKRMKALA
row,Compound,inhibition [%]
1,Cc1cc(F)ccc1N(c1nc(-c2cc(Cl)ccc2Cl)cs1)C1CCNC1 (stereo not drawn),0
2,CCc1nc2nc(C)cc(Nc3ccc(F)c(Cl)c3)n2n1,-3
3,CN(C)CCNC(=O)c1cc2c(-c3ccc(Cl)cc3)nn(C)c2s1,-1
4,CC(=O)c1sc(NC(=O)Nc2ccc(C)cc2C)nc1C,0
5,CCC(=O)NC(c1ccco1)c1cc(Cl)c2cccnc2c1O (stereo not drawn),-5
6,CCNc1cc(C)nc(Nc2ccc(NC(=O)c3ccccc3Br)cc2)n1,-3
7,CCN(CCS(C)(=O)=O)Cc1ccc(-c2ccc3ncnc(Nc4ccc(OCc5cccc(F)c5)c(Cl)c4)c3c2)o1,-7
8,Cc1cccc(C)c1N1CCN(C2CCC(NC(=O)/C=C/c3ccccc3)CC2)CC1 (stereo not drawn),-2
9,COc1cc2c(cc1C(F)(F)F)N(C(=O)Nc1cc(Br)cc(-c3cccnc3)c1)CC2,-1
10,CCOc1cc(Br)c(C(C)NC(=O)c2ccccc2)cc1OCC (stereo not drawn),5
11,Cc1cnccc1/C=C/c1cccc(OCCCN2CCc3ccc(S(C)(=O)=O)cc3CC2)c1,1
12,Cn1nc(-c2cccc(CNC3CCc4ccccc43)c2)c2cnc(NC3CCCC3)nc21 (stereo not drawn),-1
13,O=C(N[C@@H](Cc1ccccc1)C(=O)NC1CCCCCC1)c1ccc(O)c(-c2ccc(Cl)c(Cl)c2)c1,-9
14,CC(=O)N1CCN(c2ccc(NC(=O)c3oc(-c4ccccc4)nc3C(F)(F)F)cn2)CC1,-2
15,Cc1cc(F)ccc1[C@H]1C[C@H](N2CCOCC2)CCN1C(=O)N(C)[C@@H](C)c1cc(C(F)(F)F)cc(C(F)(F)F)c1,3
16,CCNC(=O)Nc1cccc(-c2ccc(-c3nc4c(C)cccc4[nH]3)s2)c1,-4
17,CC1(C)C[C@@H]2C[C@@](C)(CN2C(=O)c2cc(C(C)(C)C)nn2Cc2ccccc2)C1,0
18,Brc1ccsc1-c1nc(NCCC(c2ccccc2)c2ccccc2)no1,-5
19,Cc1[nH]c(C)c(-c2ccc(OCCn3cnc(Cl)c3Cl)cc2)c(=O)c1Br,2
20,COc1ccc2nc(C)cc(NN=Cc3ccc(Cl)cc3)c2c1,3

row,Compound,inhibition [%]
1,CN1CCC(NCc2ccc(-c3cccc(S(=O)(=O)NCCc4ccccn4)c3)cc2)CC1,-1
2,Cc1cccc(Cl)c1S(=O)(=O)Nc1cccc(CCN2CCC(N3CCCCC3)CC2)c1,2
3,C=CCc1cc(C)ccc1OCCCON1C(N)=NC(N)=NC1(C)C,-6
4,O=C(/C=C/c1ccsc1)N1CCC(CCN2CCC(c3c[nH]c4ccccc34)CC2)CC1,4
5,NC(=NCc1ccc(Cl)c(Cl)c1)NC(=NCCCCCCN=C(NC(N)=NCc1ccc(Cl)c(Cl)c1)N1CCCCC1)N1CCCCC1,-5
6,O=C(/C=C/c1ccc(Cl)cc1)NCCCCCN1CCCC(C(=O)Nc2ccc(Cl)c(Cl)c2)C1 (stereo not drawn),-3
7,COc1cc(Nc2ccnc3cc(-c4ccncc4)ccc23)cc(OC)c1OC,0
8,CCOc1cc(C(=O)NC2CCN(Cc3ccccc3)CC2)ccc1-c1nc2cc(Cl)c(Cl)cc2[nH]1,2
9,Cc1[nH]c(C)c(-c2ccc(Oc3cccc(Cl)c3)cc2)c(=O)c1Br,3
10,COc1cccc(Nc2c(C(N)=O)cnc3ccc(-c4ccc(S(C)=O)cc4)cc23)c1 (stereo not drawn),9
11,COc1ccc(CN2CCCN(Cc3ccc(C(=O)Nc4ccc(Cl)cc4)cc3)CC2)cc1,0
12,Nc1nc(N)c2c(ccc3c2ccn3CCCCO)n1,-2
13,CCNC(=O)N[C@@H]1CN[C@@H](C#Cc2cc3c(Nc4ccc(OCc5cccc(F)c5)c(Cl)c4)ncnc3s2)C1,0
14,CS(=O)(=O)CCNCc1cc(-c2cc3ncnc(Nc4ccc(OCc5cccc(F)c5)c(Cl)c4)c3s2)cs1,-2
15,COc1ccccc1CCN1CCC(CN(C)Cc2ccc(O)c(Cl)c2)CC1,-3
16,O=c1cc(NCCCNCc2cccc(SC(F)(F)F)c2)[nH]c2ccccc12,6
17,CCCCCCN=C(N)c1ccc(OCCCCCOc2ccc(C(N)=NCCCCCC)cc2)cc1,-8
18,COc1ccc(NC(=O)c2ccc(-c3ccc(-c4cccnc4)cc3)c(C)c2)cc1OCCN(C)C,0
19,COc1ccc2nccc(NC(=O)N3CCC(NCc4cc5ccccc5[nH]4)CC3)c2n1,-5

# Tested on: not listed separately
# Test: inhibition of 3D7 malaria parasite growth – strain 3D7 (AID 2306);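 note: 0% = DMSO wells and 100% = chloroquine plus artemisinin control wells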
# Conditions: P. falciparum 3D7 erythrocytic growth, LDH absorbance, 72 h; at 2 µM; active compounds read high
row,Compound,growth inhibition
1,Cc1cc(F)ccc1N(c1nc(-c2cc(Cl)ccc2Cl)cs1)C1CCNC1 (stereo not drawn),99% (active)
2,CCc1nc2nc(C)cc(Nc3ccc(F)c(Cl)c3)n2n1,90% (active)
3,CN(C)CCNC(=O)c1cc2c(-c3ccc(Cl)cc3)nn(C)c2s1,98% (active)
4,CC(=O)c1sc(NC(=O)Nc2ccc(C)cc2C)nc1C,96% (active)
5,CCC(=O)NC(c1ccco1)c1cc(Cl)c2cccnc2c1O (stereo not drawn),89% (active)
6,CCNc1cc(C)nc(Nc2ccc(NC(=O)c3ccccc3Br)cc2)n1,100% (active)
7,CCN(CCS(C)(=O)=O)Cc1ccc(-c2ccc3ncnc(Nc4ccc(OCc5cccc(F)c5)c(Cl)c4)c3c2)o1,101% (active)
8,Cc1cccc(C)c1N1CCN(C2CCC(NC(=O)/C=C/c3ccccc3)CC2)CC1 (stereo not drawn),83% (active)
9,COc1cc2c(cc1C(F)(F)F)N(C(=O)Nc1cc(Br)cc(-c3cccnc3)c1)CC2,96% (active)
10,CCOc1cc(Br)c(C(C)NC(=O)c2ccccc2)cc1OCC (stereo not drawn),92% (active)
11,Cc1cnccc1/C=C/c1cccc(OCCCN2CCc3ccc(S(C)(=O)=O)cc3CC2)c1,92% (active)
12,Cn1nc(-c2cccc(CNC3CCc4ccccc43)c2)c2cnc(NC3CCCC3)nc21 (stereo not drawn),100% (active)
13,O=C(N[C@@H](Cc1ccccc1)C(=O)NC1CCCCCC1)c1ccc(O)c(-c2ccc(Cl)c(Cl)c2)c1,92% (active)
14,CC(=O)N1CCN(c2ccc(NC(=O)c3oc(-c4ccccc4)nc3C(F)(F)F)cn2)CC1,92% (active)
15,Cc1cc(F)ccc1[C@H]1C[C@H](N2CCOCC2)CCN1C(=O)N(C)[C@@H](C)c1cc(C(F)(F)F)cc(C(F)(F)F)c1,100% (active)
16,CCNC(=O)Nc1cccc(-c2ccc(-c3nc4c(C)cccc4[nH]3)s2)c1,96% (active)
17,CC1(C)C[C@@H]2C[C@@](C)(CN2C(=O)c2cc(C(C)(C)C)nn2Cc2ccccc2)C1,86% (active)
18,Brc1ccsc1-c1nc(NCCC(c2ccccc2)c2ccccc2)no1,94% (active)
19,Cc1[nH]c(C)c(-c2ccc(OCCn3cnc(Cl)c3Cl)cc2)c(=O)c1Br,95% (active)
20,COc1ccc2nc(C)cc(NN=Cc3ccc(Cl)cc3)c2c1,100% (active)

row,Compound,growth inhibition
1,CN1CCC(NCc2ccc(-c3cccc(S(=O)(=O)NCCc4ccccn4)c3)cc2)CC1,84% (active)
2,Cc1cccc(Cl)c1S(=O)(=O)Nc1cccc(CCN2CCC(N3CCCCC3)CC2)c1,91% (active)
3,C=CCc1cc(C)ccc1OCCCON1C(N)=NC(N)=NC1(C)C,96% (active)
4,O=C(/C=C/c1ccsc1)N1CCC(CCN2CCC(c3c[nH]c4ccccc34)CC2)CC1,88% (active)
5,NC(=NCc1ccc(Cl)c(Cl)c1)NC(=NCCCCCCN=C(NC(N)=NCc1ccc(Cl)c(Cl)c1)N1CCCCC1)N1CCCCC1,100% (active)
6,O=C(/C=C/c1ccc(Cl)cc1)NCCCCCN1CCCC(C(=O)Nc2ccc(Cl)c(Cl)c2)C1 (stereo not drawn),96% (active)
7,COc1cc(Nc2ccnc3cc(-c4ccncc4)ccc23)cc(OC)c1OC,89% (active)
8,CCOc1cc(C(=O)NC2CCN(Cc3ccccc3)CC2)ccc1-c1nc2cc(Cl)c(Cl)cc2[nH]1,101% (active)
9,Cc1[nH]c(C)c(-c2ccc(Oc3cccc(Cl)c3)cc2)c(=O)c1Br,98% (active)
10,COc1cccc(Nc2c(C(N)=O)cnc3ccc(-c4ccc(S(C)=O)cc4)cc23)c1 (stereo not drawn),96% (active)
11,COc1ccc(CN2CCCN(Cc3ccc(C(=O)Nc4ccc(Cl)cc4)cc3)CC2)cc1,91% (active)
12,Nc1nc(N)c2c(ccc3c2ccn3CCCCO)n1,93% (active)
13,CCNC(=O)N[C@@H]1CN[C@@H](C#Cc2cc3c(Nc4ccc(OCc5cccc(F)c5)c(Cl)c4)ncnc3s2)C1,85% (active)
14,CS(=O)(=O)CCNCc1cc(-c2cc3ncnc(Nc4ccc(OCc5cccc(F)c5)c(Cl)c4)c3s2)cs1,99% (active)
15,COc1ccccc1CCN1CCC(CN(C)Cc2ccc(O)c(Cl)c2)CC1,101% (active)
16,O=c1cc(NCCCNCc2cccc(SC(F)(F)F)c2)[nH]c2ccccc12,100% (active)
17,CCCCCCN=C(N)c1ccc(OCCCCCOc2ccc(C(N)=NCCCCCC)cc2)cc1,97% (active)
18,COc1ccc(NC(=O)c2ccc(-c3ccc(-c4cccnc4)cc3)c(C)c2)cc1OCCN(C)C,99% (active)
19,COc1ccc2nccc(NC(=O)N3CCC(NCc4cc5ccccc5[nH]4)CC3)c2n1,85% (active)
